Source: PubChem (National Center for Advancing Translational Sciences (NCATS))
Tau fluor counter: counter-screen for tau fibril formation inhibitors. tau K18 P301L Alexa594 fluorescence, heparin fibrillization. Potency, µM (top dose mostly 57.7 µM), inactives show top-dose activity change, negative = decrease. 0.93% of 280,000 active; also: potency is read from the fitted curve at half-maximal effect; nearly all actives have a fitted effect of over 55% in size
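Human tau K18 P301L (15 uM unlabeled, 0.24 uM Alexa 594-labeled) in 100 mM sodium acetate pH 7 with 20 uM heparin, 6 hr at 37 C. ThT 30 uM added, 1 hr ambient; Alexa 594 FP and total fluorescence read at 555/632 nm.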
Tau FP inhib: blocks human tau fibril formation measured by polarization. P10636. K18 P301L tau heparin fibrillization, Alexa594 FP, 6 h. Potency, µM (series often up to 57.7 µM), inactives show at the top dose activity, negative = inhibition, hits mostly inhibitors. 0.39% of 280,000 active. AID 1468; also: potency is read from the fitted curve at half-maximal effect; nearly all actives have a fitted effect of over 55% in size
Target sequence (P10636 561-689 P618L limits assumed): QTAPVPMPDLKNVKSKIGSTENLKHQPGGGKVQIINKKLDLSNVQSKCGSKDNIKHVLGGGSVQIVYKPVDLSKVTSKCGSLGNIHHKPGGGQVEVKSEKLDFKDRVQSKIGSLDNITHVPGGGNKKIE
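Heparin (20 uM) drove fibril formation of recombinant tau K18 P301L, 15 uM unlabeled with 0.24 uM Alexa 594 label, for 6 hr at 37 C in 100 mM sodium acetate pH 7. Fluorescence polarization (555/632 nm) read 1 hr after 30 uM ThT.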
Tau fibril ThT: blocks human tau fibril formation measured by thioflavin T. recombinant tau K18 P301L (four-repeat tau fragment), heparin-induced fibrillization, ThT fluorescence. 2.1% of 270,000 active. P10636. AID 1460. Potency, µM (series often up to 57.4 µM), without a hit: at the highest dose activity, negative = inhibition, hits mostly inhibitors; also: potency is read from the fitted curve at half-maximal effect; nearly all actives have a fitted effect of over 55% in size
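Heparin-induced (20 uM) aggregation of recombinant human K18 P301L tau, 15 uM unlabeled with 0.24 uM labeled, pH 7 acetate buffer, 6 hr at 37 C with compound. Fibrils quantified by 30 uM ThT fluorescence after 1 hr ambient incubation.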
Coupling enz: counter-screen for Giardia aldolase inhibitors: coupling enzyme system; activity change, negative = inhibition, % at 58.2 µM, hits read low; coupling enzyme system counterscreen, AmpLite Red fluorescence; 0.67% of 290,000 active; in the data active = activity change below about -30%
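Fluorescence at 525 nm excitation and 598 nm emission measured inhibition of the coupled detection system without aldolase. Compounds (at 57.5 uM final) were preincubated 10 min at room temperature with coupling enzyme reagent before a 20 min substrate/AmpLite Red step.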
USP1-UAF1 inh: blocks the human USP1/UAF1 deubiquitinase complex; O94782; Potency, µM (titrated, usually from 57.1 µM), without a hit: at the top dose activity change, negative = inhibition, hits mostly inhibitors; recombinant USP1/UAF1, Ub-Rhodamine cleavage fluorescence; 0.23% of 390,000 active; also: potency is read from the fitted curve at half-maximal effect; nearly all actives have a fitted effect of over 60% in size
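In this screen, compounds sit with the deubiquitinase complex (1nM) for 15 min at room temperature before Ub-Rho is added at 150nM final. Fluorescence rise is then followed for 6 reads every 60 seconds.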
An asterisk follows results filed as active; u = inconclusive; x = no result given; [ ] = another dose, or the depositor's remark. An excerpt weighted towards active compounds, which were near 2.3% of everything screened. Unless noted, calls follow the shape of the dose curve; as a rule, active = well fitted curve in the direction sought with a large enough effect; inconclusive = small, poorly fitted or top-dose-only effect, or another doubt; inactive = no such curve, though single readings can be large; an effect the other way counts as inactive or inconclusive. % is scaled to controls: 0 for no effect and ±100 for the full control effect.

SMILES | Tau fluor counter | Tau FP inhib | Tau fibril ThT | Coupling enz | USP1-UAF1 inh
COc1ccc2nc(NC(=O)c3cccs3)sc2c1 | -19% | -9% | -4% | 1 | -6%
Cc1ccc(/C=C/C(=O)c2ccccc(=O)c2O)cc1C | u | -15% | 13µM* | 2 | -18%
COc1ccc(-n2c(C)cc(/C=C/c3nc(O)c([N+](=O)[O-])c(=O)[nH]3)c2C)cc1 | -7% | 2% | 16µM* | 1 | -13%
c1coc(-c2cnc3ccccc3n2)c1 | x | x | x | x | -28%
O=C(NNc1c2ccccc2nc2ccccc12)c1ccc(O)cc1 | u | 2% | u | -2 | -22%
CC(C)CCOc1ccc(C2N=C(N)Nc3nc4ccccc4n32)cc1 (configuration not stated) | -10% | 9% | -10% | x | -30%
N#CC1=C(N)Oc2c(ccc3cccnc23)C1c1ccccc1 (configuration not stated) | -20% | -2% | -15% | -6 | -30%
N#C/C(=C/c1ccc(N2CCOCC2)o1)c1nc2ccccc2[nH]1 | u | -5% | 7.9µM* | -25 | 25µM*
Cc1cc(C)c(NC(=O)c2cc(C(=O)O)ccc2C(=O)O)c([N+](=O)[O-])c1 | -7% | -5% | -8% | 2 | -15%
O=C(NCCSc1c(-c2ccc(Cl)cc2)[nH]c2ccccc12)c1ccc(S(=O)(=O)N2CCOCC2)cc1 | 4µM*[quencher] | -14% | -6% | x | u
Cc1ccc(C)c(S(=O)(=O)c2nnn3c2nc(NC2CCCCC2)c2sccc23)c1 | u | 4% | 0% | x | -20%
COc1cccc(C2NC(=S)NC3=C2CCc2ccccc23)c1 (configuration not stated) | u | u | u | -43* | -1%
N#C/C(=C/c1ccc(-c2ccc(S(N)(=O)=O)cc2)o1)c1nc2ccccc2s1 | u | -4% | 11µM* | -2 | 346%
COc1ccc2c(c1)cc1c(=O)n(CC(=O)NC(C)CCc3ccccc3)nc(C)n12 (configuration not stated) | -2% | -10% | -2% | 1 | -8%
CCOC(=O)C1=C(C)OC(N)=C(C#N)C1c1c(C)nn(-c2ccccc2)c1Cl (configuration not stated) | -13% | -11% | u | -51* | u
C[C@H](c1ccccc1)N1C(=O)[C@H]2[C@@H]3[C@H](O)[C@H](O)CC(=O)[C@H]3CC[C@H]2C1=O | -10%[11.6 µM] | -1%[11.6 µM] | -7%[11.5 µM] | 3 | x
CCc1cccc(NC(=O)CSc2ncc3c(n2)-c2ccccc2N(CC)S3(=O)=O)c1 | u | u | -13% | x | 10%
CCN(CC)c1ccc(/C=N/NC(=O)c2ccccn2)cc1 | -29% | 0% | 10µM* | -1 | -23%
O=C(CCS(=O)(=O)c1cccc2nonc12)Nc1c(F)cccc1F | -8% | -15% | -3% | x | -11%
OCC[C@H]1C[C@@H](O)[C@H](O)[C@]2(CCc3ccccc3O2)O1 | x | x | x | x | -20%
O=C(CCCc1ccc(-c2ccccc2F)cc1)Nc1ccc(O)cc1 | 11µM*[quencher] | u | u | 1 | x
COC(=O)c1c(C)oc2ccc(N(C(=O)Oc3ccccc3)S(=O)(=O)c3ccc(C(C)(C)C)cc3)cc12 | -10% | -13% | -4% | x | u
O=C(O)Cc1ccc(N=Cc2c(O)ccc3ccccc23)cc1 | -10% | -10% | u | -18 | -24%
Cc1ccc(C(=O)COC(=O)c2cc(-c3ccc(Cl)cc3)nc3ccccc23)cc1 | -11% | u | 1% | x | 2%
CC(=O)c1ccc(N2CCC(c3cc(-c4ccc(Cl)cc4Cl)n[nH]3)CC2)c([N+](=O)[O-])c1 | u | u | 13µM* | -6 | -7%
SMILES | Tau fluor counter | Tau FP inhib | Tau fibril ThT | Coupling enz | USP1-UAF1 inh
CCc1ccc2oc(-c3cc(NC(=O)c4cc(OC)c(OC)c(OC)c4)ccc3O)nc2c1 | u | -1% | -11% | x | -8%
COc1ccc(OC)c(NC(=O)C2CCCN(S(=O)(=O)c3ccc4[nH]c(=O)ccc4c3)C2)c1 (configuration not stated) | u | 7% | -18% | x | -20%
COc1ccc2c(c1)-c1nc(N)sc1CC2 | u | u | 32µM* | -13 | -27%
CCOC(=O)C1=C(C)N(c2ccc(C)cc2)C(=O)/C1=C\c1ccc(O)c(OC)c1 | u | u | 25µM* | -17 | -12%
COc1ccc2nc(N3CCC(O)CC3)c(C#N)cc2c1 | -1% | -2% | -3% | -34* | u
CC(=O)c1ccc(NC2=C(N3CCOCC3)C(=O)c3ccccc3C2=O)cc1 | u | -9% | u | -30* | u
Cc1cc(C)cc(-n2ccnc(NCc3ccc(F)cc3)c2=O)c1 | -7% | 7% | -1% | x | -23%
Cc1cccc2sc(NNC(=O)c3cc(=O)c4ccccc4o3)nc12 | u | -8% | 6.3µM* | -8 | u
Cc1ccc(CNC(=O)Cn2nc(C)n3cccc3c2=O)cc1 | -19% | u | 9% | x | 0%
CCOc1ccc2c(c1)-c1c(ssc1=S)C(C)(C)N2 | 13µM*[quencher] | -2% | 13µM* | -3 | -9%
CCn1c(SCC(=O)N/N=C/c2ccc(OC)c(OC)c2)nc2ccccc21 | -10% | -6% | -23% | 0 | -16%
COc1ccc(-c2nc3c(c4c2C[C@H](c2ccccc2)OC4)CN(C(=O)NCCc2c[nH]c4ccccc24)CC3)c(C)c1 | -7%[11.6 µM] | -7%[11.6 µM] | -3%[11.5 µM] | 1 | x
COc1ccccc1-c1cc(C(=O)Nc2sc3c(c2C#N)CCCC3)no1 | -22% | u | 35µM* | x | 11%
O=c1cc(-c2ccc(Cl)cc2)oc(=O)[nH]1 | -2% | -1% | -6% | 1 | -9%
O=C(CNc1ccc2ccccc2c1)N/N=C/C=C/c1cccc([N+](=O)[O-])c1 | 7.1µM*[quencher] | 7% | u | 3 | -25%
C=C(C)C(O)/C=C/c1ccccc1OC (configuration not stated) | -19%[11.6 µM] | 7%[11.6 µM] | -15%[11.5 µM] | 0 | x
Cc1cc(C)nc(N/N=C/C2=C(N3CCOCC3)C(=C/c3ccccc3)/CC2)n1 | 8% | 2% | 6% | 5 | -12%
COc1cc(CNc2ccc(N3CCN(C(C)=O)CC3)cc2)ccc1OCc1ccc(F)cc1 | -24% | -3% | u | -4 | -21%
CC(=O)Nc1cccc(-c2nnc(SCC(=O)c3ccc([N+](=O)[O-])cc3)o2)c1 | -23% | -3% | u | x | u
NC(=O)C(=CNc1nc(-c2ccc(Cl)c(Cl)c2)cs1)C(N)=O | 16µM*[quencher] | -9% | 16µM* | -18 | x
NC(C(=O)O)C(O)C(=O)O (configuration not stated) | 2% | 5% | 3% | 1 | x
N#C/C(=C/c1ccc(N2CCCCC2)cc1)c1cccc(F)c1 | u | 12% | u | 1 | -23%
CCOc1ccccc1N1CSC2=C(C#N)C(c3c(OC)ccc4ccccc34)CC(=O)N2C1 (configuration not stated) | u | 10µM* | 4µM* | -49* | -19%
COc1ccc(CCNC(=O)c2ccc3nc(-c4ccco4)c(-c4ccco4)nc3c2)cc1OC | 13µM*[quencher] | u | 6.3µM* | -33* | -16%
CN1/C(=C\C(=O)Nc2ccc(Cl)cc2)C(C)(C)c2ccccc21 | 13µM*[quencher] | 10% | u | -3 | -25%
O=C1c2cccc3c([N+](=O)[O-])c(O)cc(c23)C(=O)N1Nc1ccccc1 | -28% | 4% | 5µM* | 5 | -20%
